Assay results reported in PubChem BioAssay (NCI).
Compounds without any hit were thinned out: in the full panel of roughly 83,000, 20% have a hit.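 Results are percent growth after 48 hours of single-concentration exposure. 100 means growth as in untreated cells, lower positive values show inhibition; negative values down to -100 show cell death.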 Calls of active or inactive are those of the source. The calls were made as follows: active = growth percent below 10; inactive = the rest.

What was measured:
Experiment in all cases: NCI-60 one-dose screen, 48 h (100 = growth as untreated, 0 = no growth, -100 = all killed)
Conditions in all cases: 10 µM unless noted
DU-145 prostate = system: DU-145 prostate
K-562 leukemia = system: K-562 leukemia
MALME-3M melanoma = system: MALME-3M melanoma
MDA-MB-231 breast = system: MDA-MB-231 breast
RXF 393 renal = system: RXF 393 renal
SF-268 CNS = system: SF-268 CNS
SF-295 CNS = system: SF-295 CNS
SF-539 CNS = system: SF-539 CNS
UACC-257 melanoma = system: UACC-257 melanoma
M14 melanoma = system: M14 melanoma

Measured: growth

CCN1CCN(CCNc2nccc(-c3c(-c4ccc(F)c(OC)c4)nc4sccn34)n2)S1(=O)=O
inactive: DU-145 prostate 84.1% | K-562 leukemia 54.4% | MDA-MB-231 breast 50.8% | RXF 393 renal 45% | SF-268 CNS 79% | SF-295 CNS 90.5% | SF-539 CNS 99.1% | UACC-257 melanoma 30.7%
active: MALME-3M melanoma -7.64%

CN(CCC(=O)c1ccccc1)CCC(=O)c1ccccc1
inactive: DU-145 prostate 104% | K-562 leukemia 61.7% | MALME-3M melanoma 105% | MDA-MB-231 breast 97.3% | RXF 393 renal 97.9% | SF-268 CNS 101% | SF-295 CNS 108% | SF-539 CNS 88% | UACC-257 melanoma 98.6%

C[C@]1(O)CC(=O)[C@]2(O)C3=C(C=C[C@]2(O)C1)C(=O)c1c(O)cccc1C3=O
inactive: MDA-MB-231 breast 30.2% | SF-268 CNS 85.4% | SF-295 CNS 89.8% | SF-539 CNS 82.4% | UACC-257 melanoma 77.3%
active: DU-145 prostate -82.3% | K-562 leukemia 5.36% | MALME-3M melanoma -96.7% | RXF 393 renal -85.3%

CCOc1c(OC)cc2c(c1O)C(=O)N[C@@H]1[C@@H](O)[C@@H](O)[C@H](O)C[C@@H]21
inactive: DU-145 prostate 109% | K-562 leukemia 91.2% | MALME-3M melanoma 102% | MDA-MB-231 breast 106% | RXF 393 renal 109% | SF-268 CNS 102% | SF-295 CNS 102% | SF-539 CNS 97.7% | UACC-257 melanoma 100%

O=C(/C=C/C12c3ccccc3C(c3ccccc31)C1C(=O)NC(=O)C12)c1ccc(Br)cc1 (centres undefined)
inactive: DU-145 prostate 46.6% | K-562 leukemia 21.6% | MALME-3M melanoma 80.5% | MDA-MB-231 breast 52.6% | RXF 393 renal 25.4% | SF-268 CNS 60.6% | SF-295 CNS 71% | SF-539 CNS 77.9% | UACC-257 melanoma 61.7%

Cc1ccc(-c2csc(N(C(=O)N3CCN(c4cc5c(cc4F)c(=O)c(C(=O)O)cn5C4CC4)CC3)c3ccccc3)n2)cc1
inactive: DU-145 prostate 21.4% | K-562 leukemia 13.5% | MDA-MB-231 breast 24.2% | SF-268 CNS 20.4%
active: MALME-3M melanoma 3.95% | RXF 393 renal 4.05% | SF-295 CNS 2.22% | SF-539 CNS -0.211% | UACC-257 melanoma 9.78%

Cc1c(CC(=S)N2CCOCC2)nnn1-c1cccc(C(F)(F)F)c1
inactive: DU-145 prostate 111% | K-562 leukemia 100% | MALME-3M melanoma 104% | MDA-MB-231 breast 107% | RXF 393 renal 108% | SF-268 CNS 97.7% | SF-295 CNS 109% | SF-539 CNS 95.1% | UACC-257 melanoma 105%

O=C1Nc2ccccc2C1(c1c[nH]c2ccccc12)c1c[nH]c2ccccc12
active: RXF 393 renal -53%
inactive: DU-145 prostate 29.6% | K-562 leukemia 42.9% | MALME-3M melanoma 81.8% | MDA-MB-231 breast 49% | SF-268 CNS 53.2% | SF-295 CNS 86.3% | SF-539 CNS 47.1% | UACC-257 melanoma 94.6%

CCN1CCN(CC(=O)Nc2ccc(-c3cn4c(n3)sc3cc(Oc5ccnc(C(=O)NC)c5)ccc34)cc2)CC1
active: K-562 leukemia -11.1%
inactive: DU-145 prostate 105% | MALME-3M melanoma 87.7% | MDA-MB-231 breast 85.1% | RXF 393 renal 69.2% | SF-268 CNS 87.2% | SF-295 CNS 65.4% | SF-539 CNS 65.4% | UACC-257 melanoma 96.2%

FC(F)(F)c1ccc(Cn2cc(CSc3nc4ccccc4s3)nn2)cc1
inactive: DU-145 prostate 108% | K-562 leukemia 97.1% | MALME-3M melanoma 111% | MDA-MB-231 breast 99% | RXF 393 renal 104% | SF-268 CNS 101% | SF-295 CNS 95.8% | SF-539 CNS 106% | UACC-257 melanoma 87%

CCCCCCCCCCCCCOC(=O)c1c(C)[nH]c(/C=C2\N=C(c3ccc[nH]3)C=C2OC)c1C
inactive: DU-145 prostate 29.3% | MALME-3M melanoma 41.8% | MDA-MB-231 breast 19.6% | RXF 393 renal 27.7% | SF-268 CNS 34.2% | SF-295 CNS 49.9% | SF-539 CNS 10.8% | UACC-257 melanoma 38.7%
active: K-562 leukemia 5.53%

O=C1/C=C/[C@@H](O)[C@@H]2C[C@@H](O)C[C@H]2/C=C/CCC[C@@H](O)CCO1
inactive: DU-145 prostate 105% | K-562 leukemia 105% | MALME-3M melanoma 60.9% | MDA-MB-231 breast 113% | RXF 393 renal 52.4% | SF-268 CNS 85.6% | SF-295 CNS 89.2% | SF-539 CNS 101% | UACC-257 melanoma 49.3% | M14 melanoma 77.8%

Cc1nc2c(c(=O)[nH]1)C(c1ccccc1)c1ccc3ccccc3c1O2 (centres undefined)
inactive: DU-145 prostate 56.2% | K-562 leukemia 11.9% | MALME-3M melanoma 60.9% | MDA-MB-231 breast 46.6% | RXF 393 renal 27.6% | SF-268 CNS 38.2% | SF-295 CNS 22.8% | SF-539 CNS 14.5% | UACC-257 melanoma 34.5% | M14 melanoma 22.2%

C=C1C(=O)O[C@H]2[C@H]1CC/C(COC(=O)/C=C/C(=O)OC/C1=C/CC[C@@]3(C)O[C@H]3[C@H]3OC(=O)C(=C)[C@@H]3CC1)=C\CC[C@@]1(C)O[C@@H]21
active: K-562 leukemia 5.18% | MALME-3M melanoma -27.3% | MDA-MB-231 breast -7.25% | RXF 393 renal -11.3%
inactive: DU-145 prostate 25.4% | SF-268 CNS 90.3% | SF-295 CNS 115% | SF-539 CNS 82.2% | UACC-257 melanoma 60.3% | M14 melanoma 27.5%

O=C(Cn1nnc2ccccc21)N/N=C/c1c[nH]c2ccccc12
inactive: DU-145 prostate 81% | K-562 leukemia 15.2% | MALME-3M melanoma 61% | MDA-MB-231 breast 52% | RXF 393 renal 66.5% | SF-268 CNS 57.5% | SF-295 CNS 44.3% | SF-539 CNS 51.9% | UACC-257 melanoma 65.3% | M14 melanoma 19.7%

COc1ccc(N2CCC(=S)NC2=S)cc1
inactive: DU-145 prostate 108% | K-562 leukemia 100% | MALME-3M melanoma 101% | MDA-MB-231 breast 103% | RXF 393 renal 119% | SF-268 CNS 94.2% | SF-295 CNS 101% | SF-539 CNS 99.9% | UACC-257 melanoma 102% | M14 melanoma 109%

COC(=O)c1nc(-c2ccccc2)oc1S(=O)(=O)NCC(c1ccc(Cl)cc1)N1CCOCC1 (centres undefined)
inactive: DU-145 prostate 78.2% | K-562 leukemia 13.4% | MALME-3M melanoma 76.9% | MDA-MB-231 breast 75.8% | RXF 393 renal 83.6% | SF-268 CNS 77% | SF-295 CNS 101% | SF-539 CNS 92.3% | UACC-257 melanoma 87.3% | M14 melanoma 35%

CCCCNc1nnc2n(Cc3ccccc3)c(=O)c3c4c(sc3n12)CCCC4
inactive: DU-145 prostate 38.3% | K-562 leukemia 41.2% | MALME-3M melanoma 40.3% | MDA-MB-231 breast 54.9% | RXF 393 renal 63.2% | SF-268 CNS 63.6% | SF-295 CNS 48.4% | SF-539 CNS 47.1% | UACC-257 melanoma 54.1% | M14 melanoma 56.3%

Oc1ccc(/C=C/c2ccc(O)cc2)cc1
inactive: DU-145 prostate 56.9% | K-562 leukemia 69.5% | MALME-3M melanoma 58.9% | MDA-MB-231 breast 80.1% | RXF 393 renal 62.8% | SF-268 CNS 42.7% | SF-295 CNS 88.1% | UACC-257 melanoma 72.3% | M14 melanoma 65%
active: SF-539 CNS -11.4%

COc1cc(C(=O)n2nc(N3CCOCC3)c3cc(-n4cccc4)ccc32)cc(OC)c1OC
inactive: DU-145 prostate 61.2% | K-562 leukemia 52.4% | MALME-3M melanoma 87.1% | MDA-MB-231 breast 54.9% | SF-268 CNS 76.8% | SF-295 CNS 71.8% | SF-539 CNS 79.9% | UACC-257 melanoma 103% | M14 melanoma 52.7%
active: RXF 393 renal -9.27%

COC(=O)CC[C@@H]1O[C@@H](c2ccc(F)cc2)[C@@H](O)[C@H]1O
inactive: DU-145 prostate 112% | K-562 leukemia 109% | MALME-3M melanoma 101% | MDA-MB-231 breast 117% | RXF 393 renal 112% | SF-268 CNS 103% | SF-295 CNS 104% | SF-539 CNS 102% | UACC-257 melanoma 107% | M14 melanoma 92.9%

COc1cccc(/C=N/NC(=O)c2ccccc2N2CCCC2)c1O
active: UACC-257 melanoma -29.8%
inactive: DU-145 prostate 68% | K-562 leukemia 13.6% | MALME-3M melanoma 75.7% | MDA-MB-231 breast 47.8% | RXF 393 renal 63.8% | SF-268 CNS 38.8% | SF-295 CNS 86.2% | SF-539 CNS 61.8% | M14 melanoma 48.5%

CCOC(=O)c1cnc2c(N=Nc3ccc(OC)cc3)c(N)nn2c1N
inactive: DU-145 prostate 102% | K-562 leukemia 107% | MALME-3M melanoma 106% | MDA-MB-231 breast 101% | RXF 393 renal 113% | SF-268 CNS 94.2% | SF-295 CNS 102% | SF-539 CNS 110% | UACC-257 melanoma 103% | M14 melanoma 110%

N[C@H]1CCC[C@@H]1NCCCCN1C(=O)c2cccc3cc([N+](=O)[O-])cc(c23)C1=O
inactive: DU-145 prostate 29.9% | K-562 leukemia 25.2% | MALME-3M melanoma 73% | MDA-MB-231 breast 39.5% | RXF 393 renal 44.1% | SF-268 CNS 36.5% | SF-295 CNS 66.6% | SF-539 CNS 38.1% | UACC-257 melanoma 72.7% | M14 melanoma 76.8%

CC1(C)N=C(N)N=C(N)N1c1ccc(CCCCc2ccccc2)c(Cl)c1
active: SF-539 CNS -3.79% | UACC-257 melanoma 3.22%
inactive: DU-145 prostate 27% | K-562 leukemia 18% | MALME-3M melanoma 52.2% | MDA-MB-231 breast 42.5% | RXF 393 renal 30.6% | SF-268 CNS 19.6% | SF-295 CNS 29.6% | M14 melanoma 33.5%

O=C1Nc2c(C(=O)O)cccc2/C1=N/c1n[nH]c(=S)s1
inactive: DU-145 prostate 98.5% | K-562 leukemia 41.3% | MALME-3M melanoma 105% | MDA-MB-231 breast 86.2% | RXF 393 renal 112% | SF-268 CNS 83.3% | SF-295 CNS 94.7% | SF-539 CNS 91.9% | UACC-257 melanoma 99.6% | M14 melanoma 90.9%

COc1cc(OC)c(C(=O)C(CN(C)C)CN(C)C)cc1OC
inactive: DU-145 prostate 87.3% | SF-268 CNS 99.1% | SF-295 CNS 101% | SF-539 CNS 67.7%
active: K-562 leukemia -42.3% | MALME-3M melanoma -87.8% | MDA-MB-231 breast -59.7% | RXF 393 renal -75% | UACC-257 melanoma 8.98% | M14 melanoma -31.6%
